Data on 40 compounds can be found in PubChem BioAssay (NCI).

Molecules are shown by their SMILES. About 83,000 compounds went through this panel and 20% of them were active in at least one assay; those are over-represented in the sample as a whole.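 48-hour exposure, single concentration, 96-well plates; percent growth endpoint where 0 means no net growth. Active: below 10.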 Calls of active or inactive are those of the source.

This assay concerns HL-60(TB) leukemia. Put plainly: NCI-60 one-dose screen, 48 h (100 = growth as untreated, 0 = no growth, -100 = all killed). As to conditions: 10 µM unless noted.
Regarding `CN(CCC#N)c1ccc(/C=C(\C#N)c2cccc(C(F)(F)F)c2)cc1`, the growth was 69.5% (inactive).

With `c1ccc2[nH]c(-c3cc(-c4ccc5c(c4)OCO5)n[nH]3)nc2c1`, the growth was 13.3% (inactive).

Consider `O=C(/C=C/c1ccc(F)cc1)c1ccc(NC(=O)N2CCN(c3cc4c(cc3F)c(=O)c(C(=O)O)cn4C3CC3)CC2)cc1`, for which the growth was 98.1% (inactive).

On to `O=[N+]([O-])c1ccc(Oc2nc(Nc3ccc(O[C@H]4CO[C@H]5[C@@H]4OC[C@@H]5O)c(Cl)c3)ncc2F)c(Cl)c1`, for which the growth was 25.6% (inactive).

Regarding `OCCS`, the growth was 98.4% (inactive).

In the case of `O=c1oc2ccccc2cc1-c1csc(N/N=C/c2cc3ccccc3nc2Cl)n1`, the growth was 116% (inactive).

With `CCOC(=O)c1cc2c(n1Cc1cc(OC)c(OC)c(OC)c1)-c1nc(N)sc1CCC2`, the growth was 13.2% (inactive).

As to `CCOC(=O)c1ccc(NC(=O)Nc2nncs2)cc1`, the growth was 5.62% (active).

Turning to `O=[N+]([O-])c1cc(NS(=O)(=O)c2ccccc2)ccc1NS(=O)(=O)c1ccccc1`, the growth is 113% (inactive).

For `COc1ccc(Cl)cc1NC(=O)c1cc2c(n1C)-c1nc(NC(=O)C(C)C)sc1CC2`, the growth is 74.7% (inactive).

On to `COC(=O)c1ccc(NC(=O)CSc2nc(-c3ccc(F)cc3)nc3ccccc23)cc1`, for which the growth is 94.3% (inactive).

With `O=c1ccn2c(n1)OC1CC2OC1COC(c1ccccc1)(c1ccccc1)c1ccccc1` (stereo not given), the growth was 89.2% [100 µM] (inactive).

In the case of `NS(=O)(=O)c1cnccc1Sc1ccncc1S(N)(=O)=O`, the growth was 82.5% (inactive).

As to `CCC(C)(C)c1ccc(OCCCCCCN2CCN(c3ccc(C)c(Cl)c3)CC2)cc1`, the growth was 84.5% (inactive).

With `COc1ccc(/C=C/C(=O)c2cc3c(N)c(C(=O)Nc4ccc(OC)cc4)sc3nc2C)cc1`, the growth is 2.26% (active).

Consider `O=C1c2cccc3cccc(c23)C(=O)N1CC#Cc1ccc2c3c(cccc13)C(=O)N(CCN1CCNCC1)C2=O`, for which the growth was 93% (inactive).

`c1cc(C2CCCCC2)ccc1OCCCCCCN1CCNCC1`: the growth was -38.4% (active).

Take `NS(=O)(=O)c1ccc(C(=O)N=Nc2c(O)[nH]c3c(F)cccc23)cc1`: the growth is 102% (inactive).

As for `Cc1nnc2nc(N)[nH]n2c1=O`, the growth is 99.6% (inactive).

As for `O=c1c2c3c(sc2n2cnnc2n1Cc1ccccc1)CCCC3`, the growth is 84.3% (inactive).

Regarding `COc1cc(-c2cccc([N+](=O)[O-])c2)c(-c2nc(-c3ccccc3)c(-c3ccccc3)n2C2CC2)cc1OC`, the growth was 9.63% (active).

As for `N=C(N)c1ccc(-c2ccc(-c3cc(Cl)cc(Cl)c3)s2)nc1`, the growth was -7.02% (active).

In the case of `O=c1oc2ccc(Br)cc2c(=O)n1-c1ccc(Cl)cc1F`, the growth is -32.8% (active).

As to `NC(=O)c1cccc(-n2ccc3cc(NC(=O)Nc4ccc(Cl)c(Cl)c4)ccc32)n1`, the growth is 102% (inactive).

In the case of `COc1cc2nccc(Oc3ccc(NC(=O)C4(C(=O)Nc5ccc(F)cc5)CC4)cc3)c2cc1OC`, the growth was 8.85% (active).

For the compound `Clc1ccc(/C=C/c2ccccn2)cc1`, the growth was 99.4% (inactive).

For `COc1ccc(S(=O)(=O)Nc2cc(Sc3cccc4cccnc34)c(O)c3ccccc23)cc1`, the growth was -18.8% (active).

On to `COc1ccc(C(O)c2cc3c(N)c(C(=O)Nc4cccc(Br)c4C)sc3nc2C)cc1` (stereo not given), for which the growth is -41% (active).

Consider `N#Cc1c(-c2ccc(F)cc2)c(C#N)c2c(C#N)c(N)nn2c1N`, for which the growth is 99.7% (inactive).

Consider `O=C1CCCN1C1CCN2CCCc3cccc1c32` (stereo not given), for which the growth was 92.7% (inactive).

As for `Cc1cc2c(C(=O)NCC#N)cccc2n1-c1nc2c(c(NCc3ccccc3)n1)CCCC2`, the growth was -23.5% (active).

Regarding `CCCCCCCC/C=C\CCCCCCCC(=O)OCCCCCC`, the growth is 93.6% (inactive).

As to `CC(=O)[C@H]1CC[C@]2(C)[C@@H]1CC[C@@H]1[C@@]3(C)CC(CCC#N)(CCC#N)C(=O)C(C)(C)[C@@H]3CC[C@]12C`, the growth is 103% (inactive).

Regarding `C=C1C(=O)O[C@H]2[C@H]1CC/C(COC(=O)NCc1cc(OC)cc(OC)c1)=C\CC[C@@]1(C)O[C@@H]21`, the growth is -20.1% (active).

Regarding `O=C(CSCC(=O)N/N=C/c1ccccc1O)N/N=C\c1ccccc1O`, the growth was -32.8% (active).

Turning to `COc1ccc(COc2cc3oc(=O)c4cc(C(C)O)ccc4c3cc2OC)cc1` (stereo not given), the growth is 73.1% (inactive).

Regarding `O=S(=O)(Nc1ccc(F)cc1F)c1ccc(-c2cnc(C3CC3)o2)cc1`, the growth was 1% (active).

Consider `Cc1nc(Nc2ccc(Cl)cc2)c2cnn(-c3ccccc3)c2n1`, for which the growth is 102% (inactive).

As for `CCOC(=O)[C@@H]1CCCN(S(=O)(=O)c2ccc(S(=O)(=O)N(CC)CC)c(F)c2)C1`, the growth is 81.4% (inactive).

Take `Oc1ccc(-c2nc3ccccc3s2)cc1CN(Cc1ccccn1)Cc1ccccn1`: the growth is 1.27% (active).
